Shown are actives, neighbours in structure and some others; about 3.8% of the full set was active somewhere.
CR mimetic SO = lowers age-related superoxide in aged yeast cells | S. cerevisiae aged cells, superoxide DHE fluorescence; active compounds read low | superoxide response (% of plate mean), % at 10 µM | actives 0.18% (n = 330,000);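 active = superoxide response under a set limit, about three screen SD below normal, cut at about 65% in these data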;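 note: yeast aged for seven days with compound at 30 °C before DHE staining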
tim10-1 inh = tim10-1 yeast growth inhibition. S. cerevisiae tim10-1 ts strain growth, BacTiter-Glo, 24 h. inhibition, % at 20 µM. actives 2.2% (n = 330,000). AID 463190;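 active = inhibition of at least 40%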;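 note: mutant grown at 25 °C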
tim23-1 inh = tim23-1 yeast growth inhibition; S. cerevisiae tim23-1 growth, BacTiter-Glo luminescence, 24 h; inhibition, % at 20 µM; AID 463212; actives 1.3% (n = 330,000);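 active = growth inhibition of the mutant yeast at or above 50%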;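 note: temperature-sensitive mutant grown at 25 °C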
TIM10 inh = TIM10 yeast growth inhibition; S. cerevisiae TIM10 strain growth, BacTiter-Glo luminescence, 24 h; inhibition, % at 10 µM; actives 1.4% (n = 330,000); AID 463195;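 active = inhibition of 40% or more at the single tested concentration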;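 note: wild-type TIM10 isogenic control strain grown at permissive 25 °C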
NLRP3 yeast inh = blocks the NALP3 inflammasome reconstituted in yeast; Yeast reconstituted NLRP3/ASC/caspase-1, beta-gal luminescence, 24 h; inhibition, % at 10 µM; actives 0.39% (n = 330,000);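 active = inhibition of 50% or more; inactive = inhibition below 50%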
tim10 confirm = confirmation of TIM10 yeast growth inhibitors | shares compounds with TIM10 inh | S. cerevisiae tim10 strain growth, BacTiter-Glo luminescence, 24 h | inhibition, % at 10 µM | actives 63% (n = 4,600) | AID 463215;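 active = inhibition of yeast growth at or above a set limit in either of two replicates at 10 µM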; note: this counterscreen used the strain with wild-type TIM10
Of the large screens only hits and unclear results are named; the others gave an inactive call (follow-up assays come after a bar, where shown).

CC1CCC2(CC1)NC(=O)N(CC(=O)NCCc1ccccc1)C2=O (stereo unspecified)	none
O=C(Nc1ccc(Cl)cc1)c1nc[nH]c1C(=O)NCCCCNC(=O)c1[nH]cnc1C(=O)Nc1ccc(Cl)cc1	none
Cc1cc(/C=C\c2ccccc2)nc2ccccc12	TIM10 inh 52.8 | tim10 confirm 61.7
CS(=O)(=O)N(CC(=O)N1CCN(Cc2ccccc2)CC1)c1cccc(Cl)c1	none
CCC(C)(C)NC(=O)C(c1ccccn1)N(C(=O)c1csnn1)c1ccc(C)c(C)c1 (stereo unspecified)	none
O=C(c1ccco1)N1CCCC(c2nc3c(nnn3Cc3ccc(Cl)cc3Cl)c(=O)[nH]2)C1 (stereo unspecified)	none
Oc1ccccc1Oc1c(F)c(F)nc(N2CCCC2)c1F	none
CC(=O)c1cc2c(cc1N/C(=N/S(=O)(=O)c1ccc(C)cc1)c1ccccc1)OCO2	TIM10 inh 42.7 | tim10 confirm inactive
C/C(=N\N(c1ccccc1)c1ccccc1)c1ccc(N)cc1	none
CCc1ccccc1NC(=S)NCC1CCN(c2ccc(OC)cc2)C1 (stereo unspecified)	TIM10 inh 40 | tim10 confirm 53
COc1ccc2nc3sc(C(=O)NCCN4CCc5ccccc5C4)cc3cc2c1	TIM10 inh 75.5 | tim10 confirm 80.0
O=C(/C=C/c1ccccc1[N+](=O)[O-])NCCN1C(=O)S/C(=C\c2ccc(F)cc2)C1=O	none
COc1cccc(/C=N/NC(=O)CSc2ccccc2C)c1O	TIM10 inh 43 | tim10 confirm 53
S=C(NCc1ccccc1)N1CCN(c2cccc(Cl)c2)CC1	TIM10 inh 45.6 | tim10 confirm inactive
Cc1cc(C(=O)N/N=C/c2ccc([N+](=O)[O-])o2)c(C)o1	TIM10 inh 41 | tim10 confirm inactive
CCc1cccc(CC)c1NC(=S)NC(C)c1ccccc1 (stereo unspecified)	TIM10 inh 53 | tim10 confirm 39
COc1ccccc1CNC(=S)NCCc1ccccc1	TIM10 inh 41 | tim10 confirm inactive
O=C(N/N=C/c1cccc(OC(=O)c2ccco2)c1)c1ccc(F)cc1	TIM10 inh 41.3 | tim10 confirm 32.0
CC(Oc1ccccc1)C(=O)N=C1SC2CS(=O)(=O)CC2N1c1ccccc1 (stereo unspecified)	none
COc1cccc(OC)c1NC(=O)Cn1nc(-c2ccc3c(c2)OCCO3)ccc1=O	none
O=C(COC(=O)c1ccc([N+](=O)[O-])o1)Nc1ccc(Br)cc1F	TIM10 inh 47 | tim10 confirm 50
Cc1ccc(NC(=O)CNc2ccc(N3CCOCC3)cc2)cc1S(=O)(=O)N(C)C	none
CCN(CC)c1ccc(-c2n[nH]c(=S)n2-c2ccccc2)cc1	TIM10 inh 41 | tim10 confirm inactive
COc1ccc(OC)c(-n2c(SCC(N)=O)nnc2-c2c[nH]c3ccccc23)c1	TIM10 inh 98 | tim10 confirm inactive
O=S(=O)(c1cccc(-c2nnc(SCc3nc4ccccc4s3)o2)c1)N1CCOCC1	TIM10 inh 43 | tim10 confirm inactive
Clc1nc(-c2ccccc2)cc(-c2ccc(Br)cc2)n1	TIM10 inh 42.0 | tim10 confirm 33.2
CC(=O)C1CCCN(C(=O)c2ccc3oc(CCc4ccccc4)nc3c2)C1 (stereo unspecified)	none
Cc1ccc(Cn2c(=O)c3ccccc3n3c(CCC(=O)NCCN4CCOCC4)nnc23)cc1	TIM10 inh 96 | tim10 confirm inactive
O=C(OCC#CCSc1nnc(-c2ccc([N+](=O)[O-])cc2)o1)c1cccs1	TIM10 inh 41 | tim10 confirm 33
S=C(NCc1ccco1)Nc1cc(-c2ccccc2)[nH]n1	TIM10 inh 40 | tim10 confirm inactive
O=S(=O)(c1ccccc1)c1ncc(C(F)(F)F)cc1O	none
O=C(N/N=C/c1ccc2cccc(OCc3ccccc3)c2n1)c1ccc(Cl)cc1	none
COc1ccccc1CCNC(=O)c1cccc(S(=O)(=O)NCc2ccccc2)c1	none
O=C(c1ccc(Br)o1)N1CCN(c2ccccn2)CC1	none
Cc1ccccc1C(N)c1ccncc1 (stereo unspecified)	TIM10 inh 81 | tim10 confirm inactive
CC(C)CCNC(=O)c1sc2ccc(S(=O)(=O)N3CCCCC3)cc2c1N	TIM10 inh 41.5 | tim10 confirm 38.2
O=C(ONc1ccc(N=NC(=O)c2ccccc2O)cc1)c1ccccc1	TIM10 inh 42 | tim10 confirm inactive
CCC1CCc2sc(C(=O)NC3CCN(Cc4ccccc4)CC3)cc2C1 (stereo unspecified)	none
O=C(CCNC(=O)c1ccc([N+](=O)[O-])cc1)NC1CCCc2ccccc21 (stereo unspecified)	none (no result: CR mimetic SO)
Cc1ccc(S(=O)(=O)N2CCN(C(=O)COC(=O)CCCOc3ccccc3)CC2)c(C)c1	none
COc1cccc(NC(=O)N2CCN(c3nc(-c4cccc(OC)c4)cs3)CC2)c1	none
Cc1c(C(=O)N(Cc2nccn2C)C(C)C)oc2c(F)cccc12	none
Cc1cc(OC(=O)c2ccc(C(C)(C)C)cc2)c([N+](=O)[O-])c(=O)[nH]1	none
CCOC(=O)Cc1cnc(N)s1	none
COc1ccc(-c2nc(C#N)c(NCCc3ccccc3)o2)cc1	none
O=C(Nc1ccc(-c2cn3ccsc3n2)cc1)C1CC1	TIM10 inh 57 | tim10 confirm inactive
Cc1ccc(Cn2cnc3ccccc32)cc1C	TIM10 inh 40.0 | tim10 confirm inactive
CC(C)CCN1CCN(Cc2coc3ccccc3c2=O)CC1CCO (stereo unspecified)	none
Cc1csc(Nc2nc(N)c(C(=O)Nc3ccccc3)o2)n1	TIM10 inh 43 | tim10 confirm inactive
Cc1ccccc1-c1nnc(SCC(=O)Nc2ccc3c(c2)OCCO3)n1N	none
CC(C)Cn1cc(Cl)c(=O)n(CC(C)C)c1=O	none
COc1cccc(C(=O)Nc2ccc(NC(C)=O)cc2)c1	none
CCOC(=O)N/N=C/c1c(C)c(C(=O)c2ccc(F)cc2)n2ccccc12	TIM10 inh 44 | tim10 confirm 32
COc1ccc(C(=O)Nc2ccccc2C(=O)Nc2cc(C)ccn2)cc1	TIM10 inh 43.0 | tim10 confirm 44.5
CC(C)c1ccc(S(=O)(=O)N2CCCCC2)cc1	none
COc1ccc(-c2nn(-c3ccccc3)cc2C(=O)Nc2nccs2)cc1	TIM10 inh 43 | tim10 confirm inactive
S=c1[nH]nc(COc2ccccc2)n1/N=C/c1ccccc1Cl	none
CC1CCC2(CC1)NC(=O)N(CC(=O)NCCc1ccc(F)cc1)C2=O (stereo unspecified)	TIM10 inh 68 | tim10 confirm inactive
CC(C)Cc1csc(NC(=O)c2ccccc2Cl)c1C(=O)O	none
O=C(OCC(=O)N1CCCc2ccccc21)c1cc(S(=O)(=O)N2CCOCC2)ccc1O	none
Cc1ccc(C(=O)OC(C)C(=O)Nc2ccc3c(c2)OCO3)c(O)c1 (stereo unspecified)	none
COc1ccc(-c2cc(=O)oc3cc(O)ccc23)cc1	none
O=C(C1CCN(S(=O)(=O)N2CCCCC2)CC1)N1CCCCC1	none

Screens from PubChem.
